G9a block = qHTS Assay for Inhibitors of Histone Lysine Methyltransferase G9a; actives 8.8% (n = 350,000); G9a H3K9 monomethylation, AlphaScreen, 2 h; Potency, µM (highest dose often 102 µM), inactives show at the highest dose activity, negative = inhibition, actives largely listed as inhibitors; Histone-lysine N-methyltransferase EHMT2 (Homo sapiens), Q96KQ7; also: % is scaled to controls: 0 for no effect and ±100 for the full control effect; nearly all actives have a fitted effect of over 75% in size
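AlphaScreen read-out: biotin-H3K9 peptide (500 nM) methylation by 20 nM enzyme with 20 uM SAM, 2 h at room temperature after 15 min compound preincubation; anti-monomethyl H3K9 antibody plus donor/acceptor beads, 10 min dark.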
JMJD2A Tudor = qHTS Assay for Inhibitors of JMJD2A-Tudor Domain; Potency, µM (doses to about 114 µM), for inactives: at the top dose activity change, negative = inhibition, most hits filed as inhibitors; Lysine-specific demethylase 4A (Homo sapiens), O75164; actives 4.4% (n = 390,000); AlphaScreen JMJD2A-Tudor / H3K4me3 peptide binding; also: % is scaled to controls: 0 for no effect and ±100 for the full control effect; nearly all actives have a fitted effect of over 50% in size
BAZ2B block = qHTS Assay for Inhibitors of BAZ2B | actives 4.4% (n = 360,000) | AlphaScreen BAZ2B-H3K14Ac peptide displacement | AID 504333, 2011 | Bromodomain adjacent to zinc finger domain protein 2B (Homo sapiens), Q9UIF8 | Potency, µM (titrated, usually from 114 µM), for inactives: top-dose activity change, negative = inhibition, hits mostly inhibitors; also: % is scaled to controls: 0 for no effect and ±100 for the full control effect; nearly all actives have a fitted effect of over 60% in size
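BAZ2B 50 nM plus b-H3(5-23)K14Ac 50 nM, PBS pH 7.4/0.01% Tween-20, 30 min RT; compound added (max 110 uM), 30 min RT; streptavidin donor/Ni-chelate acceptor beads 10 ug/mL final, 20 min dark; AlphaScreen read.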
Sfp inh = qHTS Assay for Inhibitors of Bacillus subtilis Sfp phosphopantetheinyl transferase (PPTase) | AID 1490, 2009 | Biochemical Sfp PPTase activity, qHTS | Potency, µM, without a hit: largest response in the series, negative = inhibition, most hits filed as inhibitors | actives 3.5% (n = 310,000) | 4'-phosphopantetheinyl transferase ffp (Bacillus subtilis), Q9F4F7;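 also: the enzyme is Sfp with the accession as filed and its product quenches rhodamine fluorescence; 0% = enzyme reaction without inhibitor and -100% = no enzyme wells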
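Fluorescence-quenching assay: 15 nM Sfp-PPTase preincubated 15 min at room temperature with compound, then 5 uM rhodamine-CoA and 12.5 uM BHQ-2-labelled YbbR peptide added. Fluorescence (ex 525/em 598 nm) read at start and after 30 min; difference gives rate.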
HP1b chromo inh = HTS for Inhibitors of HP1-beta Chromodomain Interactions with Methylated Histone Tails. actives 0.56% (n = 390,000). Potency, µM (titrated, usually from 114 µM), without a hit: at the top dose activity change, negative = inhibition, actives largely listed as inhibitors. AlphaScreen HP1-beta / biotin-H3K9me3 peptide binding. AID 540317, 2011. Chromobox protein homolog 1 (Homo sapiens), P83916; also: nearly all actives have a fitted effect of over 70% in size
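AlphaScreen: HP1-beta (50 nM) preformed 30 min with biotin-H3(1-18)K9me3 peptide (50 nM) in PBS pH 7.4, 0.01% Tween-20. Compound added for 30 min at RT, then streptavidin donor/nickel chelate acceptor beads (10 ug/mL) for 30 min.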
L3MBTL1 block = qHTS Assay for the Inhibitors of L3MBTL1; actives 0.66% (n = 230,000); AID 485360, 2010; Potency, µM (titrated, usually from 57.1 µM), for the others: at the top dose activity, negative = inhibition, actives largely listed as inhibitors; AlphaScreen L3MBTL1–H3K9me1 peptide binding; also: % is scaled to controls: 0 for no effect and ±100 for the full control effect; nearly all actives have a fitted effect of over 60% in size
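AlphaScreen proximity signal between nickel-chelate acceptor and streptavidin donor beads (final 10 ug/mL) reports binding of 50 nM L3MBTL1 to 75 nM biotin-H3 K9me1 peptide; complex incubated with compounds 30 min at room temperature; cefsulodin titration as control.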
Numbers without * were called inactive; ! = a repeat was not active; [ ] = dose if it differs, or a comment. Most compounds without a hit are left out; they make up all but 12% or so of the library. Calls follow the shape of the dose curve; as a rule, active = well fitted curve in the direction sought with a large enough effect; inconclusive = small, poorly fitted or top-dose-only effect, or another doubt; inactive = no such curve, though single readings can be large; an effect the other way counts as inactive or inconclusive. Potency is read from the fitted curve at half-maximal effect.

CCOc1ccc(-c2cc(CCCC(=O)NCCc3ccc(SC)cc3)no2)cc1 was read as G9a block 5%[59 µM], JMJD2A Tudor -23%, BAZ2B block -7% and HP1b chromo inh 29%.
COc1cccc(CNC(=O)Cn2cc3c(n2)-c2c(oc(C(=O)N4CCCC4)c2C)CC3)c1OC was read as G9a block -33%[59 µM], JMJD2A Tudor -16%, BAZ2B block -24% and HP1b chromo inh 19%.
For Fc1ccccc1OCCCCN1CCCCC1 the results were G9a block 50µM*, JMJD2A Tudor 79µM*, BAZ2B block inconclusive, Sfp inh -16%, HP1b chromo inh -12% and L3MBTL1 block -1%.
COc1ccc(NC(=O)c2cc3c(s2)-c2c(C)cccc2OC3)c(OC)c1 was read as G9a block 27%[59 µM], JMJD2A Tudor 4%, BAZ2B block -5% and HP1b chromo inh 47%.
COc1ccc(-n2cc(CN(C)CCO)c(-c3cccc(F)c3)n2)cc1 was read as G9a block 10%, JMJD2A Tudor -15%, BAZ2B block -19%, Sfp inh 10%, HP1b chromo inh 23% and L3MBTL1 block -7%.
For COc1cccc(NC(=O)C(C)n2c(=O)cc(C(F)(F)F)c3c(C)nn(C)c32)c1 (centres undefined) the results were G9a block 5%[59 µM], JMJD2A Tudor -15%, BAZ2B block -11% and HP1b chromo inh 32%.
Screening Cc1ccc(N2CCN(S(=O)(=O)c3nnc(NC(=O)c4ccco4)s3)CC2)cc1 returned G9a block 28µM*, JMJD2A Tudor -24%, BAZ2B block -8%, Sfp inh -8%, HP1b chromo inh 42% and L3MBTL1 block 9%.
Screening CC(NC(=O)c1ccc(N(C)C)c([N+](=O)[O-])c1)c1ccc(-n2ccnc2)cc1 (centres undefined) returned G9a block 79µM*, JMJD2A Tudor inconclusive, BAZ2B block inconclusive, Sfp inh 13% and HP1b chromo inh -7%.
CC1CCCCN1S(=O)(=O)c1cccc2nonc12 (centres undefined) was read as G9a block 4%, JMJD2A Tudor -19%, BAZ2B block -19%, Sfp inh 13% and HP1b chromo inh 19%.
`COc1ccc(-c2cc(C(F)(F)F)nc(-n3nc(C(F)(F)F)cc3C)n2)cc1` gave G9a block 48%[59 µM], JMJD2A Tudor 33%, BAZ2B block 32% and HP1b chromo inh 110%.
For COc1ccc(CCNC(=O)CS(=O)(=O)c2cn(CC(=O)N3CCCC3)c3ccccc23)cc1OC the results were G9a block 50µM*, JMJD2A Tudor -2%, Sfp inh 5% and HP1b chromo inh 50%.
`CC(C)n1c(CCC(=O)O)ccc1-c1ccccc1` gave G9a block inconclusive, JMJD2A Tudor -23%, BAZ2B block -31%, Sfp inh 14% and HP1b chromo inh 45%.
Cn1c(SCc2cc(=O)n3cc(Br)ccc3n2)nnc1C1COc2ccccc2O1 (centres undefined) was read as G9a block -18%[59 µM], JMJD2A Tudor 50µM*, BAZ2B block inconclusive, Sfp inh -10%, HP1b chromo inh 30% and L3MBTL1 block -8%.
Screening COc1cccc(/C=N/n2c(SC)nnc2-c2ccccc2)c1OC returned G9a block inconclusive, JMJD2A Tudor 1%, BAZ2B block 4%, Sfp inh 5%, HP1b chromo inh 19% and L3MBTL1 block -5%.
For O=C(NCCc1ccccc1Cl)c1ccc2c(c1)nc1n2CCOC1 the results were G9a block -5%[59 µM], JMJD2A Tudor 0%, BAZ2B block 2% and HP1b chromo inh 28%[57 µM].
O=C(O)CCCCCNc1ccc2nsnc2c1[N+](=O)[O-] was read as G9a block 61%[59 µM], JMJD2A Tudor -12%, BAZ2B block 13%, Sfp inh 89µM*, HP1b chromo inh 26% and L3MBTL1 block 34%.
`O=C(CSc1nc2ccccc2o1)c1cc2ccccc2oc1=O` gave G9a block -19%[59 µM], JMJD2A Tudor -30%, BAZ2B block -35%, Sfp inh 5%, HP1b chromo inh 12% and L3MBTL1 block -22%.
For CS(=O)(=O)c1cc([N+](=O)[O-])c(Sc2nc3ccccc3[nH]2)c([N+](=O)[O-])c1 the results were G9a block inconclusive, JMJD2A Tudor inconclusive, BAZ2B block -29%, Sfp inh 13µM* and HP1b chromo inh inconclusive.
`CCc1ccc(-n2nc(C)c3c(C(=O)Nc4cccc(C(F)(F)F)c4)cc(C)nc32)cc1` gave G9a block 32%[59 µM], JMJD2A Tudor 30%, BAZ2B block 32%[57.1 µM] and HP1b chromo inh 99%.
`COc1cccc([C@@H]2Oc3ccc(Br)cc3C[C@H]2OC(=O)NS(=O)(=O)c2ccc(C)cc2)c1` gave Sfp inh -8%.
`CNC(=O)c1c(NC(=O)c2nc3ccccc3s2)sc2c1CCC2` gave G9a block 40µM*, BAZ2B block -10% and Sfp inh 18µM*.
COc1ccc(C(=O)N(Cc2ccco2)Cc2cccs2)c(O)c1 was read as G9a block inconclusive, JMJD2A Tudor -32%, BAZ2B block -11%, Sfp inh inconclusive and HP1b chromo inh 27%.
COc1ccc(-c2cc(C)no2)cc1S(=O)(=O)N1CC(=O)Nc2ccccc21 was read as G9a block 50µM*, JMJD2A Tudor -13%, BAZ2B block -31%, Sfp inh 4% and HP1b chromo inh 18%.
CCCN1C(=O)/C(=C\C=C2/C=CN(CC)c3ccccc32)SC1=S was read as G9a block 7.9µM*, JMJD2A Tudor inconclusive, BAZ2B block inconclusive, Sfp inh 7.1µM*, HP1b chromo inh inconclusive and L3MBTL1 block 8%.
O=C(CSc1nc2ccccc2s1)N1N=C(c2cccs2)CC1c1ccc(F)cc1 (centres undefined) was read as G9a block 13%[59 µM], JMJD2A Tudor -10%, BAZ2B block -10%, Sfp inh 4%, HP1b chromo inh 28% and L3MBTL1 block -4%.
For COc1cc(C(=S)N2CCN(c3ccccc3Cl)CC2)cc(O)c1O the results were G9a block 1.8µM*, JMJD2A Tudor 32µM*, BAZ2B block 50µM*, Sfp inh 35µM*, HP1b chromo inh 11µM* and L3MBTL1 block inconclusive.

Screening data deposited in PubChem BioAssay by National Center for Advancing Translational Sciences (NCATS).
